The source of these data is PubChem BioAssay (EPA / NIEHS).

SMILES strings stand for the structures. Results filed as inconclusive are left out. Active and inactive are the calls of the source. Rule for the calls, unless noted: active = hit-call score of the fitted dose curve at least 0.9, where 1 is the maximum; inactive = score below 0.9.

As a reminder, the AC50 is the midpoint of the concentration-response curve, whichever way the signal moves.

The nature of assay [1]: ATG_NFI_CIS: Attagene CIS-FACTORIAL HepG2 Assay for human Nuclear Factor I (NFI) (AID 2282989). To be noted: HepG2 cis-regulatory reporter, NFI response element transcription; actives raise or lower the signal. The procedure, abridged: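 Read-out: reporter mRNA via RT-PCR plus capillary electrophoresis with fluorescence detection. Transiently transfected HepG2 (endogenous TF activity on cis promoters), 24 h compound exposure; gain or loss of signal fitted against DMSO.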

In assay [2] the target is Myc proto-oncogene protein (Homo sapiens) (UniProt P01106). Nature of the assay: ATG_Myc_CIS: Attagene CIS-FACTORIAL HepG2 Assay for human Myelocytomatosis (Myc) Proto-Oncogene Transcription Factor (AID 2282990). The following applies: HepG2, Attagene cis-reporter transcription factor activity; actives raise or lower the signal. The procedure, abridged: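 Transiently transfected HepG2 cells bearing cis-promoter reporter units for endogenous transcription factors; 24 h exposure. Reporter mRNA measured by RT-PCR, 6-FAM primer extension, HpaI cut and capillary electrophoresis; bidirectional fit relative to DMSO.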
Myc proto-oncogene protein (Homo sapiens), sequence (P01106 whole entry, looked up): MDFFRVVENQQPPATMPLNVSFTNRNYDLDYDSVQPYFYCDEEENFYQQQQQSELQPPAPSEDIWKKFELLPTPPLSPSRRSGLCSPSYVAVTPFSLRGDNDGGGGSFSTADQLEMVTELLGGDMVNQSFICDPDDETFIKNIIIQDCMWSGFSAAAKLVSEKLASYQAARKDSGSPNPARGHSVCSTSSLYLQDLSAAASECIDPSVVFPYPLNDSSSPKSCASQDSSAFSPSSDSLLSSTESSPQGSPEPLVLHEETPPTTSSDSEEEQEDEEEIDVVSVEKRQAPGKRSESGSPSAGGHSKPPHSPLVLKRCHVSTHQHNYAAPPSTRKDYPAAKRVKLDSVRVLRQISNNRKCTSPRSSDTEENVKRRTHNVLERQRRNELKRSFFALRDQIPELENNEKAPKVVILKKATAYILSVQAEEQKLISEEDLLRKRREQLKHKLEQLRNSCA

A short description of assay [3]: ATG_NF_kB_CIS: Attagene CIS-FACTORIAL HepG2 Assay for human Nuclear Factor Kappa B (NF-kB) (AID 2282991). The following applies: HepG2 Attagene cis-factorial NF-kB reporter mRNA; actives raise or lower the signal. The procedure, abridged: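 Read-out: reporter transcript levels quantified by RT-PCR plus capillary electrophoresis of 6-FAM-labelled, HpaI-cut fragments. Transfected HepG2 cells, 24 h compound exposure, endogenous NF-kB-driven cis element; gain or loss scored versus DMSO.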

Assay [4] is described as follows: ATG_NRF2_ARE_CIS: Attagene CIS-FACTORIAL HepG2 Assay for human Nuclear Factor Erythroid 2 Related Factor 2 (NFR2) response to Antioxidant Response Elements (ARE) (AID 2282992).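 For AC50: reporter mRNA level measured by RT-PCR and capillary electrophoresis fluorescence.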 The following applies: HepG2 Attagene ARE/NRF2 reporter, transcription factor activity; actives raise or lower the signal. In outline:
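Endogenous transcription factor activity in human liver HepG2 cells is tracked via a cis-element-driven reporter within a multiplexed set. mRNA induction is read by RT-PCR and capillary electrophoresis after 24 h, with DMSO as baseline.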

A short description of assay [5]: ATG_Oct_MLP_CIS: Attagene CIS-FACTORIAL HepG2 Assay for human Octamer-Binding Transcription Factor (Oct) (AID 2282993). To be noted: HepG2 Attagene cis-factorial Oct reporter, mRNA; actives raise or lower the signal. The procedure, abridged: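 Read-out: reporter mRNA via RT-PCR plus capillary electrophoresis of 6-FAM-labelled fragments. Transiently transfected HepG2, 24 h exposure, endogenous TF activity on cis elements. Gain or loss of signal fitted relative to DMSO.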

In assay [6] the target is Cellular tumor antigen p53 (Homo sapiens) (UniProt P04637). As to the kind of experiment: ATG_p53_CIS: Attagene CIS-FACTORIAL HepG2 Assay for human p53 Transcription Factor (AID 2282994). The following applies: HepG2 p53 cis-element reporter, Attagene mRNA; actives raise or lower the signal. The procedure, abridged:
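Steps: transfect HepG2 with multiplexed cis reporter constructs; dose chemicals 24 h; extract RNA, reverse-transcribe, PCR-amplify reporter sequences; FAM-label, HpaI-digest, resolve fragments by CE. Activity fitted both directions relative to DMSO.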

Assay [7] deals with human Peroxisome Proliferator-activated Receptor alpha (PPARa), PPARA (gene 5465) (UniProt Q07869). As to the kind of experiment: ATG_PPARa_TRANS: Attagene TRANS-FACTORIAL HepG2 Assay for human Peroxisome Proliferator-activated Receptor alpha (PPARa) (AID 2283001; active = hit-call score of the fitted dose curve at least 0.9, where 1 is the maximum;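 for AC50: potency for gain of reporter signal over DMSO so agonist or activator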). The procedure, abridged: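 HepG2, transient MRTU transfection, 24 h treatment. RT-PCR → FAM labelling → capillary electrophoresis. Fit vs DMSO, positive direction.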
human Peroxisome Proliferator-activated Receptor alpha (PPARa), PPARA (gene 5465), sequence (Q07869 whole entry, looked up): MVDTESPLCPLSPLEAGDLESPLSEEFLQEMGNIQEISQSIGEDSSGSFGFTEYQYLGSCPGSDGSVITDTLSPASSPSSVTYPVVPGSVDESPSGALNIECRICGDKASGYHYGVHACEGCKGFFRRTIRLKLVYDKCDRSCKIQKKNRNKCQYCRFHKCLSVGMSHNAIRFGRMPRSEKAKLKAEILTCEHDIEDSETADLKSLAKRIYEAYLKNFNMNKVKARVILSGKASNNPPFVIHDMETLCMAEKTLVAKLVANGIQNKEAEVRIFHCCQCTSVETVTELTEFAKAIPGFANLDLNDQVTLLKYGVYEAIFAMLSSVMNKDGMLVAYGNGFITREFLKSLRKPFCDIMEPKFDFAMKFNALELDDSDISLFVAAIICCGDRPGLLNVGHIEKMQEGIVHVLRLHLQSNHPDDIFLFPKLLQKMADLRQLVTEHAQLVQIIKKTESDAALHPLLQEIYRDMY

Assay [8] addresses human Peroxisome Proliferator-activated Receptor delta (PPARd), PPARD (gene 5467) (UniProt Q03181). Nature of the assay: ATG_PPARd_TRANS: Attagene TRANS-FACTORIAL HepG2 Assay for human Peroxisome Proliferator-activated Receptor delta (PPARd) (AID 2283002; active = hit-call score of the fitted dose curve at least 0.9, where 1 is the maximum). The procedure, abridged: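 HepG2 cells transiently transfected with GAL4-UAS multiplexed reporter units driven by exogenous chimeric NR-GAL4 proteins; 24 h compound exposure. Reporter mRNA measured by RT-PCR, 6-FAM primer extension, HpaI digestion and capillary electrophoresis; gain of signal fitted relative to DMSO.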

The target of assay [9] is Peroxisome proliferator-activated receptor gamma (Homo sapiens) (UniProt P37231). Nature of the assay: ATG_PPARg_TRANS: Attagene TRANS-FACTORIAL HepG2 Assay for human Peroxisome Proliferator-activated Receptor-gamma (PPARg) (AID 2283007; active = hit-call score of the fitted dose curve at least 0.9, where 1 is the maximum). The procedure, abridged: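 Read-out: reporter mRNA induction, detected by fluorescence after RT-PCR and capillary electrophoresis. Transiently transfected human HepG2 liver cells carrying a chimeric NR-Gal4 construct were dosed for 24 h; activity was fitted upward relative to DMSO.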
Peroxisome proliferator-activated receptor gamma (Homo sapiens), sequence (P37231 whole entry, looked up, the tested form may be a part): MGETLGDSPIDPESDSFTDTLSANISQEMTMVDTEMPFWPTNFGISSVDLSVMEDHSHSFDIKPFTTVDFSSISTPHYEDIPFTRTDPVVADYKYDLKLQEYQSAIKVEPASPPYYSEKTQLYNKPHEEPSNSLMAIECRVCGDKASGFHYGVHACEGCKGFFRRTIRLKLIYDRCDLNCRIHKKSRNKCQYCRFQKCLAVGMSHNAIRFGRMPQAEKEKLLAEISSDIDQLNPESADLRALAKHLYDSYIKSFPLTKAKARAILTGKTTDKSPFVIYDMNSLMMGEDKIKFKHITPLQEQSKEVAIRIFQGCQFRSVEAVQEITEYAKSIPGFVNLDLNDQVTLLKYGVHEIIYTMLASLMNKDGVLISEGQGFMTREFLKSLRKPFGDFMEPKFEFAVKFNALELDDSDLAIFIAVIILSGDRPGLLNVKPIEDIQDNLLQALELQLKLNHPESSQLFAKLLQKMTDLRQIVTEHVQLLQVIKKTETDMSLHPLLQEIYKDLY

Assay [10] deals with Nuclear receptor subfamily 1 group I member 2 (Homo sapiens) (UniProt O75469). As to the kind of experiment: ATG_PXR_TRANS: Attagene TRANS-FACTORIAL HepG2 Assay for human Pregnane X Receptor (PXR) (AID 2283008; active = hit-call score of the fitted dose curve at least 0.9, where 1 is the maximum). In outline:
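HepG2 transfected (FuGene 6) with GAL4-UAS reporter units + PXR-Gal4 chimera; dosed 24 h. Total RNA → oligo(dT) RT → PCR → 6-FAM primer extension → HpaI cut → CE. Gain-of-signal vs DMSO.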

Assay [11] deals with human RAR-related Orphan Receptor gamma (RORg), RORC (gene 6097) (UniProt P51449). Nature of the assay: ATG_RORg_TRANS: Attagene TRANS-FACTORIAL HepG2 Assay for human RAR-related Orphan Receptor gamma (RORg) (AID 2283011; active = hit-call score of the fitted dose curve at least 0.9, where 1 is the maximum;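 for AC50: potency for induction of reporter transcripts above DMSO so activators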). The procedure, abridged: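 Activity is scored as increase in GAL4-UAS reporter mRNA over DMSO, detected by fluorescent RT-PCR and capillary electrophoresis in HepG2 cells transiently expressing a RORg-Gal4 chimera, 24 h after dosing.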
human RAR-related Orphan Receptor gamma (RORg), RORC (gene 6097), sequence (P51449 whole entry, looked up, the tested form may be a part): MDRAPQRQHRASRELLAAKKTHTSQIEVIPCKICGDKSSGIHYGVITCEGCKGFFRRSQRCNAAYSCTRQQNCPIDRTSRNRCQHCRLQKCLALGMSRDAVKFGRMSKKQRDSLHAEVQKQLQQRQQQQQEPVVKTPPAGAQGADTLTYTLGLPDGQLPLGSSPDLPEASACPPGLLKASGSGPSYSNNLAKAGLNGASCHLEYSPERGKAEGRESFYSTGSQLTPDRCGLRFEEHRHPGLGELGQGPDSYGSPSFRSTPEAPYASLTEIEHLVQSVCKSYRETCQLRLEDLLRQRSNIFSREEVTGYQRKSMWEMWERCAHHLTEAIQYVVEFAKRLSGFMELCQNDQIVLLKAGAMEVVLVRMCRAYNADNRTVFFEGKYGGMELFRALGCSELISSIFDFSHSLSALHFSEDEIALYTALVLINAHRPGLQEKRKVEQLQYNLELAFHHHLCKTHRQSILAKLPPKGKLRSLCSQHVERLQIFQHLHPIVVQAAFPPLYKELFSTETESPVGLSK

For assay [12], the target named is human RAR-related Orphan Receptor beta (RORb), RORB (gene 6096) (UniProt Q92753). As to the kind of experiment: ATG_RORb_TRANS: Attagene TRANS-FACTORIAL HepG2 Assay for human RAR-related Orphan Receptor beta (RORb) (AID 2283010; active = hit-call score of the fitted dose curve at least 0.9, where 1 is the maximum). The procedure, abridged: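 Read-out is reporter mRNA induction, quantified by RT-PCR with fluorescent capillary electrophoresis, 24 h post-dose in transiently transfected HepG2 expressing exogenous NR-Gal4 chimera. Activity fitted upward versus DMSO.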
human RAR-related Orphan Receptor beta (RORb), RORB (gene 6096), sequence (Q92753 whole entry, looked up, the tested form may be a part): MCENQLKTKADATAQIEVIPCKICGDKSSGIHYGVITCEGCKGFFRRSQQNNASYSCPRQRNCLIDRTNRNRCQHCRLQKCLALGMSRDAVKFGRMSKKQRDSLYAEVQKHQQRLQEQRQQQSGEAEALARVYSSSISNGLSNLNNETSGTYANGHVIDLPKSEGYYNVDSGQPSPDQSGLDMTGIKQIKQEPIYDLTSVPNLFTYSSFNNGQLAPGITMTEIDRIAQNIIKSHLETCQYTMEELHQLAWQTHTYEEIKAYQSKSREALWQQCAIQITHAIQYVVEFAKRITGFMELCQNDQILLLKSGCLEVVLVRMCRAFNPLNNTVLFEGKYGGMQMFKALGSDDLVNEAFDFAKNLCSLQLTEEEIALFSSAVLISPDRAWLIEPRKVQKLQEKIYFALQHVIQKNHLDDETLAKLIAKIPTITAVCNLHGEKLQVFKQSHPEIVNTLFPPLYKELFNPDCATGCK

Assay [13] is described as follows: BSK_3C_uPAR: BioMAP Diversity Plus: 3C Assay for Urokinase-type plasminogen activator receptor (uPAR) Biomarker Activity (AID 2282998). To be noted: BioMAP 3C HUVEC, uPAR biomarker ELISA; actives raise or lower the signal. The procedure, abridged: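 HUVEC primary cells; 24 h post-dose; uPAR by ELISA; gain or loss of signal fitted bidirectionally vs DMSO baseline.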
A general note: An ELISA detects its analyte on a solid surface through an enzyme-linked reagent.

Assay [14] in a line: BSK_3C_VCAM1: BioMAP Diversity Plus: 3C Assay for Vascular cell adhesion molecule 1 (VCAM1) Biomarker Activity (AID 2282999). The following applies: BioMAP 3C HUVEC, VCAM1 ELISA, cytokine-stimulated; actives raise or lower the signal. In outline:
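HUVEC primary cells, 24 h compound exposure; VCAM-1 by ELISA; gain/loss of signal fitted bidirectionally vs DMSO baseline.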

Assay [15] is described as follows: BSK_4H_Eotaxin3: BioMAP Diversity Plus: 4H Assay for Eotaxin 3 Biomarker Activity (AID 2283000). The following applies: primary human endothelial cells (HUVEC); actives raise or lower the signal. In outline: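 Endothelial primary cells (human umbilical vein) exposed to compound for 24 h. ELISA detection of Eotaxin-3.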
Read-out in assay [16]: Intercellular Adhesion Molecule 1 (ICAM1), ICAM1 (gene 3383)
As to the kind of experiment: BSK_3C_ICAM1: BioMAP Diversity Plus: 3C Assay for Intercellular Adhesion Molecule 1 (ICAM1) Biomarker Activity (AID 2283003). To be noted: primary human endothelial cells (HUVEC); actives raise or lower the signal. In outline:
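ELISA readout of ICAM1 in human umbilical vein endothelial cells in the 3C system, taken 24 h post-dose. Gain or loss of signal versus DMSO was fitted in both directions, with SRB total-protein staining run in parallel.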

Assay [17] in a line: BSK_3C_Proliferation: Cell Proliferation Assessment in the BioMAP Diversity Plus: 3C Assay (AID 2283006).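 Note: potency may reflect either rise or fall in cell number versus DMSO.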 To be noted: primary human endothelial cells (HUVEC). In outline:
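Proliferation as total protein: sulforhodamine B (0.1%) stain of TCA-fixed subconfluent human umbilical vein endothelial cells, absorbance 560 nm, 48 h after dosing. Activity fitted in both directions against DMSO baseline.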

Assay [18] deals with Retinoic acid receptor alpha (Homo sapiens) (UniProt P10276). As to the kind of experiment: ATG_RARa_TRANS: Attagene TRANS-FACTORIAL HepG2 Assay for human Retinoic Acid Receptor alpha (RARa) (AID 2283005; active = hit-call score of the fitted dose curve at least 0.9, where 1 is the maximum). The procedure, abridged: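 HepG2 transiently transfected with multiplex GAL4-UAS reporter units including a human RARa–GAL4 chimera; 24 h compound exposure. Reporter mRNA quantified by RT-PCR, 6-FAM labeling and capillary electrophoresis; gain of signal versus DMSO.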
Retinoic acid receptor alpha (Homo sapiens), sequence (P10276 whole entry, looked up, the tested form may be a part): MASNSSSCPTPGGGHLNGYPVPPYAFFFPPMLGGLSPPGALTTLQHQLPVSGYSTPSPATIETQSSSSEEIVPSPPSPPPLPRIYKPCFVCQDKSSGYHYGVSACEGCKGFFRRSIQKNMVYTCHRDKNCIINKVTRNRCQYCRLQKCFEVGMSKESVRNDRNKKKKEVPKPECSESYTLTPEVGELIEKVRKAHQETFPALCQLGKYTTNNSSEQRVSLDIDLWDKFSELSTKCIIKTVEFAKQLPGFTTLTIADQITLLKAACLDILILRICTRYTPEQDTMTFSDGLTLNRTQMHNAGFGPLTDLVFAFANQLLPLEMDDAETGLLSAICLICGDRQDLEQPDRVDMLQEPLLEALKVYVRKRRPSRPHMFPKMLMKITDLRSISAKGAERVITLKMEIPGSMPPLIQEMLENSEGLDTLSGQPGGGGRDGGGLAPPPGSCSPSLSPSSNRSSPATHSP

Assay [19] addresses human Retinoic Acid Receptor gamma (RARg), RARG (gene 5916) (UniProt P13631). As to the kind of experiment: ATG_RARg_TRANS: Attagene TRANS-FACTORIAL HepG2 Assay for human Retinoic Acid Receptor gamma (RARg) (AID 2283009; active = hit-call score of the fitted dose curve at least 0.9, where 1 is the maximum). In outline: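 Transactivation of exogenous RARg-Gal4 fusion measured as reporter transcript induction after 24 h in transfected HepG2 cells. RNA reverse-transcribed, amplified, fluorescently labeled and resolved by capillary electrophoresis; increase relative to DMSO.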

human Peroxisome Proliferator-activated Receptor delta (PPARd), PPARD (gene 5467), sequence (Q03181 whole entry, looked up, the tested form may be a part): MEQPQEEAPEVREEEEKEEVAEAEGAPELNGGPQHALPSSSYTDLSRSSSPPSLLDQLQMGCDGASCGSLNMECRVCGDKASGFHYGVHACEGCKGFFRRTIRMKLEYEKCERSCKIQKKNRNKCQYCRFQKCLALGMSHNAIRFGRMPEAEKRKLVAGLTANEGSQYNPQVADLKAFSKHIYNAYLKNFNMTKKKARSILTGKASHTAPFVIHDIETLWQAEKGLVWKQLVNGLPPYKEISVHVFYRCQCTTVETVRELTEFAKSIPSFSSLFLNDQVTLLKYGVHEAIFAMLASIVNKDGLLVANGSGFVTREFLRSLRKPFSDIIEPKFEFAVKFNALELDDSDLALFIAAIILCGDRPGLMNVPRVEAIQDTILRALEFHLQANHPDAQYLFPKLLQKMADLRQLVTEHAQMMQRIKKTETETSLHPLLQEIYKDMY
Nuclear receptor subfamily 1 group I member 2 (Homo sapiens), sequence (O75469 whole entry, looked up, the tested form may be a part): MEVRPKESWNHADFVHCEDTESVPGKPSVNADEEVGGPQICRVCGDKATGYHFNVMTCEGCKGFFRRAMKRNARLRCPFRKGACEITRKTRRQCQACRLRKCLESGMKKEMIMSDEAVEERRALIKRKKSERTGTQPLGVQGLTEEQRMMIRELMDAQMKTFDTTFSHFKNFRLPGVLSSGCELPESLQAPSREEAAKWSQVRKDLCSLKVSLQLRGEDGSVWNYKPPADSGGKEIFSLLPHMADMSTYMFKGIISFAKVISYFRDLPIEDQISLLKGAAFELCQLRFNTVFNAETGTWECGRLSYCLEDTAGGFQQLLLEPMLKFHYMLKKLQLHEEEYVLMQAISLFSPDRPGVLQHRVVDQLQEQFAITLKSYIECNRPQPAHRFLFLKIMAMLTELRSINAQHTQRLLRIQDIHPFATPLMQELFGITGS
Cellular tumor antigen p53 (Homo sapiens), sequence (P04637 whole entry, looked up, the tested form may be a part): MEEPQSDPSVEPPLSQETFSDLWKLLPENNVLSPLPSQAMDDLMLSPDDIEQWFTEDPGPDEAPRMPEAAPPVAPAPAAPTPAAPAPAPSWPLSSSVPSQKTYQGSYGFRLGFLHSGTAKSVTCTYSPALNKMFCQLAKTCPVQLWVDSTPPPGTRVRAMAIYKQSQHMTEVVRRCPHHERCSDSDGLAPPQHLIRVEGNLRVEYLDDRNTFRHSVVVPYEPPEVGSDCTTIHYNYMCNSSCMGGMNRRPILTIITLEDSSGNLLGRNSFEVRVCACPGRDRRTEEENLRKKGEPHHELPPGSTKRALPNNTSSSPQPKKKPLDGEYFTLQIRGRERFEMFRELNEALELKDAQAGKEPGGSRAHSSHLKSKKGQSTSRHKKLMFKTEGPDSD
human Retinoic Acid Receptor gamma (RARg), RARG (gene 5916), sequence (P13631 whole entry, looked up, the tested form may be a part): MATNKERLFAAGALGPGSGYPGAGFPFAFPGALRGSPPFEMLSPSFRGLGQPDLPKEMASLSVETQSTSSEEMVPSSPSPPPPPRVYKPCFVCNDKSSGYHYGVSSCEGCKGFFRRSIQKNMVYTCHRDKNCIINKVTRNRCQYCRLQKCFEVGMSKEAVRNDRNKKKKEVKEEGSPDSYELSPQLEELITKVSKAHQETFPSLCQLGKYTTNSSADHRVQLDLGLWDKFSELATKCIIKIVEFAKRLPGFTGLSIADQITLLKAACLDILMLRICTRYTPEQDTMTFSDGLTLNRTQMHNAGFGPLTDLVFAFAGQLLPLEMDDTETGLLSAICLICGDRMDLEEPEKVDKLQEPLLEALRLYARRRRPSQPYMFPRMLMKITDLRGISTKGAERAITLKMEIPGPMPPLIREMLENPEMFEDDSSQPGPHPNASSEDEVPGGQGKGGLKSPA

Consider `CCCOC(=O)CCCCC(=O)OCCC`, for which the molecule was classed as inactive in assay [1], in [2], in [3], in assay [4], in assay [5] and in assay [6]. Besides, the result in assay [7], in assay [8], in [9], in assay [10] and in assay [11] was inactive.

On to `C=CC(=O)OCCOC1C2CCC1C1CC=CC12` (configuration not stated), for which the call in assay [1], in [2], in [3], in assay [4], in assay [5] and in assay [6] was inactive. Also, the molecule was classed as inactive in [7], in [8], in [9] and in assay [10].

As for `NC(=O)OCC(COC(N)=O)c1ccccc1`, the result in assay [1], in assay [2], in assay [3], in [4], in assay [5] and in assay [6] was inactive. In addition, the outcome in [7], in assay [8], in assay [10], in assay [12] and in assay [11] was inactive.

Consider `C=CC(=O)OCC(Br)CBr` (configuration not stated), for which the AC50 in assay [1] was 163 µM (active); in assay [3] it was 56.6 µM (active); in assay [4], 24.8 µM (active); in assay [6], 165 µM (active); in [13], 34.2 µM (active); in [14], 18.4 µM (active). Also, the concentration at half-maximal activity (AC50) in assay [15] is 20 µM (active); in assay [7], 144 µM (active); in [16], 30.1 µM (active); in assay [17], 9.42 µM (active); in assay [9], 51.6 µM (active); in assay [10], 100 µM (active). For the same molecule, the AC50 in assay [11] is 176 µM (active). Moreover, the result in [2], in assay [5] and in assay [12] was inactive.

For the molecule `COC(=O)c1sccc1S(N)(=O)=O`, the molecule was called inactive in [1], in assay [2], in assay [3], in assay [4], in assay [5] and in assay [6]. The molecule was classed as inactive in assay [7], in [8], in assay [18], in [9], in assay [10] and in assay [19]. The molecule was classed as inactive in assay [12] and in assay [11].
